Molecular target: T1, ELK1 (Homo sapiens, UniProt P19419 1-428)
T1 sequence: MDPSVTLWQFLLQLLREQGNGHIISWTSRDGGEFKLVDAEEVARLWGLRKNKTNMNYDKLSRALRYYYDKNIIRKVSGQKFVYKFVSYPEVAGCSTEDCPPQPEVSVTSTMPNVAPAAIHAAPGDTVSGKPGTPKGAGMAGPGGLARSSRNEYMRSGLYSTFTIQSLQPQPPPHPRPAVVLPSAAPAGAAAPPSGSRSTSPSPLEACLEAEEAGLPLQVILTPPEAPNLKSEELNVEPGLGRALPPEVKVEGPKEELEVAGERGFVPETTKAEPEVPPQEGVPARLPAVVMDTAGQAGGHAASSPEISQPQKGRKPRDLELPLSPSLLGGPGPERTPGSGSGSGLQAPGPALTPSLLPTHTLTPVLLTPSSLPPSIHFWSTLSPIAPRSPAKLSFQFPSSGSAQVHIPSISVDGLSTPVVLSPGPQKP
Assay: DAPPL (digital affinity profiling via proximity ligation, sequencing); 10 mM Tris-HCl pH 7.5, 50 mM NaCl, 1 mM DTT, 4% glycerol, room temperature, 30 min; GST-TFs on glutathione beads, 16-mer random dsDNA library, 0.1% formaldehyde crosslink after washing; high values mean tight binding
Conditions: protein: recombinant; tags: N-terminal GST; dsDNA, one strand shown
Summary of the method: (§1)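 Beads coated with glutathione captured GST-fused human transcription factors that had been expressed in yeast, and the factors were then given DNA barcodes and pooled with a tag-only sample. The pools were incubated with 200 nmole of a random double-stranded 16-mer DNA library in Tris/NaCl/DTT/glycerol buffer for 30 min at room temperature, washed, crosslinked with 0.1% formaldehyde and proximity-ligated with BsaI/T4 ligase at 37 °C for 1 h. PCR amplification and Illumina NextSeq500 sequencing came last. Binding signal is each hexamer's read frequency for a factor divided by its frequency for the tag-only sample.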

| Sequence | binding signal |
| --- | --- |
| TACCGC | 1.07 fold enrichment (6-mer frequency, TF over GST control) |
| TGCATA | 1.11 fold enrichment (6-mer frequency, TF over GST control) |
| AAGTCA | 1.24 fold enrichment (6-mer frequency, TF over GST control) |
| CGCTCA | 1.21 fold enrichment (6-mer frequency, TF over GST control) |
| TCACCC | 1.23 fold enrichment (6-mer frequency, TF over GST control) |
| CTCAGT | 1.21 fold enrichment (6-mer frequency, TF over GST control) |
| CCTCGG | 1.17 fold enrichment (6-mer frequency, TF over GST control) |
| TGATGT | 1.31 fold enrichment (6-mer frequency, TF over GST control) |
| TCCGTT | 1.61 fold enrichment (6-mer frequency, TF over GST control) |
| CGGTTT | 1.18 fold enrichment (6-mer frequency, TF over GST control) |
| CTACGT | 1.23 fold enrichment (6-mer frequency, TF over GST control) |
| TCACAT | 1.25 fold enrichment (6-mer frequency, TF over GST control) |
| TCAATG | 1.13 fold enrichment (6-mer frequency, TF over GST control) |
| ACCACT | 1.22 fold enrichment (6-mer frequency, TF over GST control) |
| TTGTTG | 1.12 fold enrichment (6-mer frequency, TF over GST control) |
| GGCATT | 1.05 fold enrichment (6-mer frequency, TF over GST control) |
| CCTAGA | 1.01 fold enrichment (6-mer frequency, TF over GST control) |
| ACCTTG | 1.37 fold enrichment (6-mer frequency, TF over GST control) |
| AACGGC | 1.13 fold enrichment (6-mer frequency, TF over GST control) |
| TCATGC | 1.22 fold enrichment (6-mer frequency, TF over GST control) |

| Sequence | binding signal |
| --- | --- |
| AAACGG | 1.24 fold enrichment (6-mer frequency, TF over GST control) |
| CCTGTA | 1.16 fold enrichment (6-mer frequency, TF over GST control) |
| TACAGG | 1.16 fold enrichment (6-mer frequency, TF over GST control) |
| ACCGCC | 1.23 fold enrichment (6-mer frequency, TF over GST control) |
| ATCACA | 1.09 fold enrichment (6-mer frequency, TF over GST control) |
| CCTACC | 1.37 fold enrichment (6-mer frequency, TF over GST control) |
| TGCTGA | 1.03 fold enrichment (6-mer frequency, TF over GST control) |
| TGCAAT | 1.21 fold enrichment (6-mer frequency, TF over GST control) |
| TGTATA | 1.11 fold enrichment (6-mer frequency, TF over GST control) |
| AAAGGG | 1.11 fold enrichment (6-mer frequency, TF over GST control) |
| GCCTCC | 1.34 fold enrichment (6-mer frequency, TF over GST control) |
| GATATC | 1.6 fold enrichment (6-mer frequency, TF over GST control) |
| TACCCA | 1.09 fold enrichment (6-mer frequency, TF over GST control) |
| CTGACC | 1.41 fold enrichment (6-mer frequency, TF over GST control) |
| CCATCA | 1.21 fold enrichment (6-mer frequency, TF over GST control) |
| TACGTC | 1.16 fold enrichment (6-mer frequency, TF over GST control) |
| ATACGT | 1.14 fold enrichment (6-mer frequency, TF over GST control) |
| GGATAT | 1.65 fold enrichment (6-mer frequency, TF over GST control) |
| GGTCTA | 1.05 fold enrichment (6-mer frequency, TF over GST control) |

Molecular target: T2, GABPA (Homo sapiens, UniProt Q06546 1-454)
T2 sequence: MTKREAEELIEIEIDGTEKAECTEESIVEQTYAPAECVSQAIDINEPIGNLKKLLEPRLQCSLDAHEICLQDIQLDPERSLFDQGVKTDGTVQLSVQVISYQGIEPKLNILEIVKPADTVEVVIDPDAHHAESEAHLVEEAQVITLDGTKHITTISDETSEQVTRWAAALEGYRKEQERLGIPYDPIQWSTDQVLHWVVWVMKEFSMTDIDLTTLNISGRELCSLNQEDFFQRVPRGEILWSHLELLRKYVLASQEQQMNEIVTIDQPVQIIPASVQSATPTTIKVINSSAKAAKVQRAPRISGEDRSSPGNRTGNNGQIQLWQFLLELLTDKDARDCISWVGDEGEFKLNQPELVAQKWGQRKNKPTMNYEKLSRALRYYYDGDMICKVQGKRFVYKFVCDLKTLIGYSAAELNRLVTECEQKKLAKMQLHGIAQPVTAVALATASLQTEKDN
Assay: as above
Conditions: protein: recombinant; tags: N-terminal GST; dsDNA, one strand shown
Summary of the method: as §1

| Sequence | binding signal |
| --- | --- |
| TACCGC | 1.02 fold enrichment (6-mer frequency, TF over GST control) |
| TGCATA | 1.13 fold enrichment (6-mer frequency, TF over GST control) |
| AAGTCA | 1.15 fold enrichment (6-mer frequency, TF over GST control) |
| CGCTCA | 1.16 fold enrichment (6-mer frequency, TF over GST control) |
| TCACCC | 1.21 fold enrichment (6-mer frequency, TF over GST control) |
| CTCAGT | 1.2 fold enrichment (6-mer frequency, TF over GST control) |
| CCTCGG | 1.2 fold enrichment (6-mer frequency, TF over GST control) |
| TGATGT | 1.19 fold enrichment (6-mer frequency, TF over GST control) |
| TCCGTT | 1.42 fold enrichment (6-mer frequency, TF over GST control) |
| CGGTTT | 1.25 fold enrichment (6-mer frequency, TF over GST control) |
| CTACGT | 1.18 fold enrichment (6-mer frequency, TF over GST control) |
| TCACAT | 1.23 fold enrichment (6-mer frequency, TF over GST control) |
| TCAATG | 1.11 fold enrichment (6-mer frequency, TF over GST control) |
| ACCACT | 1.35 fold enrichment (6-mer frequency, TF over GST control) |
| TTGTTG | 1.07 fold enrichment (6-mer frequency, TF over GST control) |
| GGCATT | 1.04 fold enrichment (6-mer frequency, TF over GST control) |
| ACCTTG | 1.24 fold enrichment (6-mer frequency, TF over GST control) |
| AACGGC | 1.25 fold enrichment (6-mer frequency, TF over GST control) |
| TCATGC | 1.19 fold enrichment (6-mer frequency, TF over GST control) |

— paper PMC7862700, “An all-to-all approach to the identification of sequence-specific readers for epigenetic DNA modifications on cytosine”
